Test results: PubChem BioAssay (Tox21)
Where “and” joins values, the source holds several entries; their conditions need not be identical. Equal values may be shown once. A structure can be active in one record and inactive in another. Calls of active or inactive are those of the source. A call without a number means that no potency is given here. Unless noted, calls come from the whole dose curve; as a rule, active = well fitted curve in the direction sought with a large enough effect in the repeat runs; inconclusive = weak or mixed curves; inactive = no such curve, though single readings can be large; an effect the other way counts as inactive or inconclusive.

Experiments:
[1] = qHTS assay to identify small molecule antagonists of the glucocorticoid receptor (GR) signaling pathway - cell viability counter screen (AID 720693); settings: GR-bla HeLa viability, CellTiter-Glo luminescence, 18 h, with 5 nM dexamethasone present; series mostly up to 58.5 µM; note: nearly all actives have a fitted effect of over 55% in size; note: potency is the fitted concentration of half-maximal effect
[2] = qHTS assay to identify small molecule antagonists of the androgen receptor (AR) signaling pathway - cell viability counter screen (AID 743033; note: nearly all actives have a fitted effect of over 45% in size; note: potency is the fitted concentration of half-maximal effect); settings: AR-bla HEK293 viability, CellTiter-Glo luminescence, 16 h; series mostly up to 58.5 µM
[3] = biological target: Androgen receptor (Homo sapiens) (UniProt P10275); assay: qHTS assay to identify small molecule agonists of the androgen receptor (AR) signaling pathway using the MDA cell line (AID 743040; note: nearly all actives have a fitted effect of over 20% in size); settings: MDA-kb2 AR-luc cells, MMTV luciferase, 16 h; series mostly up to 70.3 µM
How it was run: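 Luciferase read-out, ONE-Glo, 30 min RT. Cells: MDA-kb2 AR-luc, MMTV promoter with AR and GR response elements. Compound exposure 16 h, 37C, 0% CO2, after 5 h pre-incubation. qHTS agonist mode.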

[4] = qHTS assay to identify small molecule antagonists of the androgen receptor (AR) signaling pathway using the MDA cell line - cell viability counter screen (AID 743041; note: nearly all actives have a fitted effect of over 45% in size; note: potency is the fitted concentration of half-maximal effect); settings: MDA-kb2 viability, CellTiter-Fluor, 16 h, cells co-treated with R1881 androgen agonist; series mostly up to 70.3 µM
How it was run: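 Cytotoxicity counter screen: MDA-kb2 AR-luc cells, compound + R1881, 16 h, 37C, 0% CO2; CellTiter-Fluor added at 15.5 h, fluorescence read after 30 min.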

[5] = biological target: Androgen receptor (Homo sapiens) (UniProt P10275); assay: qHTS assay to identify small molecule antagonists of the androgen receptor (AR) signaling pathway using the MDA cell line (AID 743042; note: nearly all actives have a fitted effect of over 55% in size; note: potency is the fitted concentration of half-maximal effect); settings: MDA-kb2 AR-luc, MMTV luciferase, R1881 antagonist, 16 h; series mostly up to 70.3 µM
How it was run: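 MDA-kb2 breast carcinoma cells carrying MMTV-luciferase (AR/GR responsive) were co-treated with compounds and the agonist R1881 for 16 h at 37C. Inhibition read as ONE-Glo luminescence; CellTiter-Fluor fluorescence measured in parallel for cytotoxicity.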

[6] = qHTS assay to identify small molecule antagonists of the thyroid receptor (TR) signaling pathway - cell viability counter screen (AID 743064); settings: GH3.TRE-Luc viability, CellTiter-Fluor, 24 h; series mostly up to 70.3 µM; note: nearly all actives have a fitted effect of over 50% in size; note: potency is the fitted concentration of half-maximal effect
How it was run: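 Rat GH3 pituitary tumor cells stably expressing two TR response elements driving luciferase were plated, rested 4 h, then dosed with library compounds and T3 (1 nM final). After 23.5 h at 37 °C, CellTiter-Fluor was added for 30 min and fluorescence recorded.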

[7] = qHTS assay to identify small molecule antagonists of the thyroid receptor (TR) signaling pathway (AID 743065); settings: GH3.TRE-Luc, T3-stimulated luciferase inhibition, 23.5 h; series mostly up to 70.3 µM; note: nearly all actives have a fitted effect of over 55% in size; note: potency is the fitted concentration of half-maximal effect
How it was run: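 GH3.TRE-Luc rat pituitary cells (two TREs driving luciferase) were dosed with compound, then stimulated with 1 nM T3 (final) for 23.5 h at 37 C. ONE-Glo luminescence was the read-out, with CellTiter-Fluor fluorescence as the cytotoxicity counter-screen.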

[8] = system: thyroid hormone receptor (rat, GH3 cells); assay: qHTS assay to identify small molecule agonists of the thyroid receptor (TR) signaling pathway (AID 743066; calls by dose curve); settings: GH3.TRE-Luc cells, TR agonist luciferase, 24 h; series mostly up to 83.9 µM
[9] = biological target: Estrogen receptor (Homo sapiens) (UniProt P03372); assay: qHTS assay to identify small molecule antagonists of the estrogen receptor alpha (ER-alpha) signaling pathway (AID 743069; active = well fitted curve in the direction sought with a large enough effect in the signal ratio in the repeat runs, not every such curve was filed as active; inconclusive = weak or mixed curves, or effect the other way; inactive = no such curve, though single readings can be large or run the other way; the % refers to the signal ratio; note: potency is the fitted concentration of half-maximal effect); settings: HEK293 ER-alpha-UAS-bla, beta-lactamase ratio, antagonist mode; series mostly up to 69.4 µM
How it was run: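 Beta-lactamase FRET fluorescence is read after 2 hr at room temperature with LiveBLAzer B/G substrate. Before that, ER-alpha-bla HEK293 cells sit 4 hr after plating, then receive compound plus 17beta-estradiol and incubate 18 hr at 37C.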

[10] = qHTS assay to identify small molecule antagonists of the estrogen receptor alpha (ER-alpha) signaling pathway - cell viability counter screen (AID 743074; calls by dose curve;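 note: HEK293 cells carrying ER-alpha-UAS-bla reporter stimulated with 17beta-estradiol; nearly all actives have a fitted effect of over 45% in size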; note: potency is the fitted concentration of half-maximal effect); settings: ERalpha-bla HEK293 viability, CellTiter-Glo luminescence, 18 h; series mostly up to 69.4 µM
[11] = biological target: Estrogen receptor (Homo sapiens) (UniProt P03372); assay: qHTS assay to identify small molecule agonists of the estrogen receptor alpha (ER-alpha) signaling pathway (AID 743075; calls by dose curve;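 note: HEK293 GripTite cells with ER-alpha and UAS-driven beta-lactamase reporter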; note: potency is the fitted concentration of half-maximal effect); settings: HEK293 ER-alpha-UAS-bla, beta-lactamase FRET ratio, 18 h; series mostly up to 70.1 µM
[12] = biological target: Estrogen receptor (Homo sapiens) (UniProt P03372); assay: qHTS assay to identify small molecule agonists of the estrogen receptor alpha (ER-alpha) signaling pathway using the BG1 cell line (AID 743079); settings: BG1Luc4E2 cells, ERE-luciferase agonist, 22 h; activation: at 70.3 µM (top of the series); note: nearly all actives have a fitted effect of over 20% in size; note: potency is the fitted concentration of half-maximal effect
[13] = qHTS assay to identify small molecule antagonists of the estrogen receptor alpha (ER-alpha) signaling pathway using the BG1 cell line (AID 743080; calls by dose curve;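 note: BG1 cells stimulated with 17beta-estradiol alongside compound; nearly all actives have a fitted effect of over 25% in size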; note: potency is the fitted concentration of half-maximal effect); settings: BG1Luc4E2 ERE-luciferase antagonist mode, luminescence; activity change, negative = inhibition: at 70.3 µM (top of the series)
How it was run: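 BG1-Luc-4E2 cells (endogenous full-length ER-alpha, 4xERE luciferase) hormone-starved 5 days in charcoal-stripped FBS, plated 4,000/well for 24 h, then compound plus 17beta-estradiol for 21.5 h at 37 C; ONE-Glo luminescence read.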

[14] = qHTS assay to identify small molecule antagonists of the estrogen receptor alpha (ER-alpha) signaling pathway using the BG1 cell line - cell viability counter screen (AID 743081); settings: BG1Luc4E2 viability, CellTiter-Fluor, 22 h; series mostly up to 70.3 µM;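 note: compound given together with 17beta-estradiol as the ER stimulus; nearly all actives have a fitted effect of over 45% in size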
[15] = biological target: Aromatase (Homo sapiens) (UniProt P11511); assay: qHTS assay to identify aromatase inhibitors (AID 743083); settings: MCF-7 aro ERE, testosterone-driven ERE luciferase, 24 h; series mostly up to 70.3 µM; note: nearly all actives have a fitted effect of over 55% in size; note: potency is the fitted concentration of half-maximal effect
[16] = qHTS assay for identifying genotoxic compounds that show differential cytotoxicity against isogenic chicken DT40 cell lines with known DNA damage response pathways - Rev3 mutant cell line (AID 743014); settings: chicken DT40 Rev3-/- viability, CellTiter-Glo, 40 h; series mostly up to 68.4 µM; note: nearly all actives have a fitted effect of over 55% in size; note: potency is the fitted concentration of half-maximal effect
[17] = qHTS assay for identifying genotoxic compounds that show differential cytotoxicity against isogenic chicken DT40 cell lines with known DNA damage response pathways - Rad54/Ku70 mutant cell line (AID 743015); settings: DT40 Rad54/Ku70 mutant viability, CellTiter-Glo, 40 h; series mostly up to 66.8 µM; note: nearly all actives have a fitted effect of over 60% in size; note: potency is the fitted concentration of half-maximal effect
[18] = biological target: Androgen receptor (Homo sapiens) (UniProt P10275); assay: qHTS assay to identify small molecule antagonists of the androgen receptor (AR) signaling pathway (AID 743035; active = well fitted inhibition curve with a large enough effect in the signal ratio in the repeat runs, not every such curve was filed as active; inconclusive = weak or mixed curves, or effect the other way; inactive = no such curve, though single readings can be large or run the other way; the % refers to the signal ratio; note: potency is the fitted concentration of half-maximal effect); settings: HEK293 AR-UAS-bla, R1881-stimulated, beta-lactamase FRET, 16 h; series mostly up to 58.5 µM
How it was run: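 Antagonist mode: AR-bla HEK293 cells co-treated with test compounds and agonist R1881 for 16 h at 37C, 5% CO2. Beta-lactamase activity read as FRET fluorescence after 2 h room-temperature substrate loading.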

[19] = qHTS assay for identifying genotoxic compounds that show differential cytotoxicity against isogenic chicken DT40 cell lines with known DNA damage response pathways - wild type cell line (AID 743012); settings: DT40 wild type chicken cells viability, CellTiter-Glo, 40 h; series mostly up to 68.4 µM; note: potency is the fitted concentration of half-maximal effect; nearly all actives have a fitted effect of over 60% in size
How it was run: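 Viability by ATP luminescence (CellTiter-Glo, 30 min RT) after 40 h compound treatment at 37 C/5% CO2, using 300 parental DNA repair-proficient DT40 cells per well.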

Chain of Aromatase (Homo sapiens) (P11511 whole entry, looked up): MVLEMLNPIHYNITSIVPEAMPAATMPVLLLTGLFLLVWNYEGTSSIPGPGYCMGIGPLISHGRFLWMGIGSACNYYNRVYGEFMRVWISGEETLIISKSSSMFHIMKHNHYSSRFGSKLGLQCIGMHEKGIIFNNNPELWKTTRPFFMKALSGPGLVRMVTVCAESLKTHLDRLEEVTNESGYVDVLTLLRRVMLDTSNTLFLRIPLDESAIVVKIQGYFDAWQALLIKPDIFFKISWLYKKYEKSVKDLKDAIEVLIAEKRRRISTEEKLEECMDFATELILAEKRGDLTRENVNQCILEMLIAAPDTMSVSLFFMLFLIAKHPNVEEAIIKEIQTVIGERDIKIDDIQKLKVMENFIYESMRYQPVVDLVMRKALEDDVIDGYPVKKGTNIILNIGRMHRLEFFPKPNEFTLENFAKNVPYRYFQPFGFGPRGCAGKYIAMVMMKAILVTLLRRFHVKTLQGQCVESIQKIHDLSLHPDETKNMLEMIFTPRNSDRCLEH
Chain of Estrogen receptor (Homo sapiens) (P03372 whole entry, looked up): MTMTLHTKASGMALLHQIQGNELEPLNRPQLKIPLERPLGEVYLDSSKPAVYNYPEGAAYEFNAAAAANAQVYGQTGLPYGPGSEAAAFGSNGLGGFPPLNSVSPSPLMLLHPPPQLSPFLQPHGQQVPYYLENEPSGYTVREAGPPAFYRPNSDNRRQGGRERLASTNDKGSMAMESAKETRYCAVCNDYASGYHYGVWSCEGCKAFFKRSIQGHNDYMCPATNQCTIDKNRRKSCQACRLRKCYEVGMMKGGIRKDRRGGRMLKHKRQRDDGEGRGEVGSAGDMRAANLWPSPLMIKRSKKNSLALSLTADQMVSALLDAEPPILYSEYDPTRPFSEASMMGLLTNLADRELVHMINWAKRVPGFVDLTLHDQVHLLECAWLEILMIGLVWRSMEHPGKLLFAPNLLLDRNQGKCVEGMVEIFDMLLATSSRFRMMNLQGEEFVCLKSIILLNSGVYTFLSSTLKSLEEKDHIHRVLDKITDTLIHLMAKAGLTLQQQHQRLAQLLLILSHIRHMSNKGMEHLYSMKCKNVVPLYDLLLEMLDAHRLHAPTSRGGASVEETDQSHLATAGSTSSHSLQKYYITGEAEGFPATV
Chain of Androgen receptor (Homo sapiens) (P10275 whole entry, looked up): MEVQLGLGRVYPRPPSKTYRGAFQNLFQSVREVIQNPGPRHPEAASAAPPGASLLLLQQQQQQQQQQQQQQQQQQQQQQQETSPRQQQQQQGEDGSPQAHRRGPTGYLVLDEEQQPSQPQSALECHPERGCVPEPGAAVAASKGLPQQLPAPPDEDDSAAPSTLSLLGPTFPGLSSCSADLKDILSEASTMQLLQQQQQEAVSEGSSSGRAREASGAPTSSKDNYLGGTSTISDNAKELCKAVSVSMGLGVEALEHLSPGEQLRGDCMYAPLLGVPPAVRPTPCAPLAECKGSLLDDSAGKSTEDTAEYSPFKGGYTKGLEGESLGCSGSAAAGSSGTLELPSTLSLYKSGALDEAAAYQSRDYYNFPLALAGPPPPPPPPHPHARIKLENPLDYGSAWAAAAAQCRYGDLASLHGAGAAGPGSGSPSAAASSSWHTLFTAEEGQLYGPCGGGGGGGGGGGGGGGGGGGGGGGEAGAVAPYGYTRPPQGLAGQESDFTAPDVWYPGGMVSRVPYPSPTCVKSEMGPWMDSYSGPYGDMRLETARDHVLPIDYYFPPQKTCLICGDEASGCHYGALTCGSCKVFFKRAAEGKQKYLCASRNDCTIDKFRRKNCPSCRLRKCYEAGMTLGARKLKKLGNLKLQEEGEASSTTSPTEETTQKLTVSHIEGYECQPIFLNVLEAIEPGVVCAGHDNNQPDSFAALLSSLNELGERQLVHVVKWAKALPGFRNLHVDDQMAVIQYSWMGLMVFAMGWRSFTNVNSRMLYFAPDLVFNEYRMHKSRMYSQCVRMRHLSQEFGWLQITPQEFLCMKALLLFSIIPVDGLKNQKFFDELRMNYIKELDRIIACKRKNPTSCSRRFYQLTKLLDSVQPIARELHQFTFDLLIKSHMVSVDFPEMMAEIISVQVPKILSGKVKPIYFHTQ

Structure (SMILES) | Potency [1] | Potency [2] | Potency [3] | Potency [4] | Potency [5] | Potency [6] | Potency [7] | Potency [8] | Potency [9] | Potency [10] | Potency [11] | Potency [12] | Potency [13] | Potency [14] | Potency [15] | Potency [16] | Potency [17] | Potency [18] | Potency [19]
O=C(O)Cc1ccc(OCCNC[C@H](O)c2ccccc2)cc1 | inactive | inactive | inactive | inactive | inactive | inactive | inactive | inactive | inactive | inactive | inactive | inactive | inactive | inactive | inactive | – | – | – | –
CCCCCCCCCCCC(=O)N(CC)CC | inactive | inactive | – | inactive | – | – | inactive | inactive | – | inactive | – | – | – | inactive | inactive | 30.6 µM (active) | – | – | –
Cc1oc(-c2ccccc2)nc1CCOc1ccc(C[C@H](Nc2ccccc2C(=O)c2ccccc2)C(=O)O)cc1 | 38.9 µM (active) | inactive | inactive | 61.1 µM (active) | – | 27.3 µM (active) | 54.5 µM (active) | – | – | – | inactive | – | inactive | – | – | 61.1 µM (active) | 54.5 µM (active) | – | –
NCCCC(O)(P(=O)(O)O)P(=O)(O)O | inactive | inactive | – | inactive | – | – | – | inactive | – | inactive | – | – | – | inactive | – | – | – | – | –
CC1(C)C(=O)N(Br)C(=O)N1Br | inactive | inactive | inactive | inactive | inactive | – | inactive | inactive | – | inactive | – | – | – | inactive | inactive | – | – | inactive | –
Nc1cc(Cl)c([N+](=O)[O-])cc1O | inactive | inactive | – | – | – | 60.6 µM (active) | inactive | inactive | inactive | inactive | inactive | inactive | inactive | – | inactive | – | – | – | –
CCNc1nc(NC(C)CC)nc(OC)n1 (centres undefined) | inactive | inactive | – | inactive | – | inactive | – | inactive | – | inactive | – | – | – | inactive | inactive | – | – | – | –
CCOC(=O)COc1ccc(C)cc1 | inactive | inactive | – | inactive | – | inactive | – | – | inactive | inactive | inactive | inactive | inactive | inactive | inactive | – | inactive | – | –
CC(C)(C)CC(C)(C)c1ccccc1O | 34.9 µM (active) | 39.1 µM (active) | – | inactive | – | 19.4 µM (active) | 21.8 µM (active) | – | – | 49.2 µM (active) | 22 µM [inconclusive] (active) | 1.38 µM (active) | – | – | 48.8 µM (active) | 24.5 µM (active) | 54.8 µM (active) | – | –
O=C1OC(OC(=O)c2cccnc2Nc2cccc(C(F)(F)F)c2)c2ccccc21 (centres undefined) | inactive | inactive | inactive | inactive | inactive | – | 29.8 µM (active) | inactive | – | inactive | – | – | – | inactive | inactive | inactive | inactive | inactive | –
O=C1NC2CCCCN2C12CCN(CCCN1c3ccccc3CCc3ccc(Cl)cc31)CC2 (centres undefined) | – | – | – | – | – | 6.68 µM (active) | 8.41 µM (active) | – | – | inactive | inactive | – | – | – | 23.7 µM (active) | 13.3 µM (active) | 13.3 µM (active) | – | 9.44 µM (active)
CC(O)C#CC(C)O (centres undefined) | – | 48.5 µM (active) | – | inactive | – | – | 60.5 µM (active) | inactive | – | inactive | inactive | inactive | – | inactive | – | 7.62 µM (active) | 10.8 µM (active) | – | 9.59 µM (active)
CCCOc1sc(C(=O)N2CCC(c3cc(CN)ccc3F)CC2)c(C)c1Br | – | 20 µM (active) | inactive | 49.9 µM (active) | 44.5 µM (active) | 6.28 µM (active) | 7.91 µM (active) | – | – | 44.9 µM (active) | – | – | – | – | 25 µM (active) | 17.7 µM (active) | 14.1 µM (active) | – | 14.1 µM (active)
O=C1c2c(O)ccc(O)c2C(=O)c2c(NCCNCCO)ccc(NCCNCCO)c21 | – | – | inactive | 9.43 µM (active) | 5.07 µM (active) | 0.569 µM (active) | 0.507 µM (active) | inactive | – | inactive | – | – | – | inactive | 9.02 µM (active) | 0.0101 µM (active) | – | 0.512 µM (active) | 0.0072 µM (active)
CCOC(=O)N1CCC(=C2c3ccc(Cl)cc3CCc3cccnc32)CC1 | – | 17.4 µM (active) | – | – | – | 26.6 µM (active) and 27.3 µM (active) | – | inactive | 26.8 µM [inconclusive] (active) | inactive | inactive | – | inactive and 61.1 µM (active) | inactive | – | 7.5 µM (active) and 9.69 µM (active) | 9.44 µM (active) and 10.9 µM (active) | – | 8.41 µM (active) and 8.63 µM (active)
C=C[C@](C)(O)CC[C@@H]1[C@@]2(C)CCCC(C)(C)[C@@H]2CC[C@@]1(C)O | – | – | – | inactive | – | – | 43.3 µM (active) | – | – | 54.9 µM (active) | inactive | – | – | inactive | 54.5 µM (active) | 19.3 µM (active) | 19.3 µM (active) | – | 24.3 µM (active)
CCOC(=O)C1=C(C)NC(C)=C(C(=O)OCC)C1c1ccccc1/C=C/C(=O)OC(C)(C)C | – | inactive | inactive | inactive | – | 13.3 µM (active) | – | – | – | inactive | 6.74 µM [fluorescent] (active) | – | 33.5 µM (active) | inactive | – | 3.76 µM (active) | 5.96 µM (active) | – | 2.66 µM (active)
